Screens from PubChem.
Autofluor Jurkat: compound autofluorescence on Jurkat cells, primary screen, artefact control for VLA-4 allosteric ligand project, cell-based, flow cytometry | hits give high values; 1 = vehicle-only cell background | fluorescence ratio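 (tested at 10 µM compound in the well)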 | actives 0.61% (n = 24,000);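 active = fluorescence ratio above 2.44, which is 1 plus 3 SD of all ratios; inconclusive = signal too bright to measure linearly, ratio around 10 or more; inactive = fluorescence ratio below 2.44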;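 note: green fluorescence of cells measured with 488 nm excitation and 530 nm emission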
VLA-4 antagonist: inhibitors of LDV-FITC binding to Mn2+-activated VLA-4, primary screen, Jurkat cells; Integrin alpha-4 (Homo sapiens), P13612; LDV-FITC binding with Mn2+, flow cytometry; 100% = Mn2+-driven binding gain fully reversed; inhibition, % at 10 µM (by protocol); actives 0.2% (n = 24,000); AID 529, 2006;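 active = inhibition above 50%; inconclusive = compound itself fluorescent, judged against control cell fluorescence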;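 note: 0% = Mn2+ stimulated cells lacking compound and 100% = ligand binding without Mn2+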
Target sequence (P13612 whole entry, looked up): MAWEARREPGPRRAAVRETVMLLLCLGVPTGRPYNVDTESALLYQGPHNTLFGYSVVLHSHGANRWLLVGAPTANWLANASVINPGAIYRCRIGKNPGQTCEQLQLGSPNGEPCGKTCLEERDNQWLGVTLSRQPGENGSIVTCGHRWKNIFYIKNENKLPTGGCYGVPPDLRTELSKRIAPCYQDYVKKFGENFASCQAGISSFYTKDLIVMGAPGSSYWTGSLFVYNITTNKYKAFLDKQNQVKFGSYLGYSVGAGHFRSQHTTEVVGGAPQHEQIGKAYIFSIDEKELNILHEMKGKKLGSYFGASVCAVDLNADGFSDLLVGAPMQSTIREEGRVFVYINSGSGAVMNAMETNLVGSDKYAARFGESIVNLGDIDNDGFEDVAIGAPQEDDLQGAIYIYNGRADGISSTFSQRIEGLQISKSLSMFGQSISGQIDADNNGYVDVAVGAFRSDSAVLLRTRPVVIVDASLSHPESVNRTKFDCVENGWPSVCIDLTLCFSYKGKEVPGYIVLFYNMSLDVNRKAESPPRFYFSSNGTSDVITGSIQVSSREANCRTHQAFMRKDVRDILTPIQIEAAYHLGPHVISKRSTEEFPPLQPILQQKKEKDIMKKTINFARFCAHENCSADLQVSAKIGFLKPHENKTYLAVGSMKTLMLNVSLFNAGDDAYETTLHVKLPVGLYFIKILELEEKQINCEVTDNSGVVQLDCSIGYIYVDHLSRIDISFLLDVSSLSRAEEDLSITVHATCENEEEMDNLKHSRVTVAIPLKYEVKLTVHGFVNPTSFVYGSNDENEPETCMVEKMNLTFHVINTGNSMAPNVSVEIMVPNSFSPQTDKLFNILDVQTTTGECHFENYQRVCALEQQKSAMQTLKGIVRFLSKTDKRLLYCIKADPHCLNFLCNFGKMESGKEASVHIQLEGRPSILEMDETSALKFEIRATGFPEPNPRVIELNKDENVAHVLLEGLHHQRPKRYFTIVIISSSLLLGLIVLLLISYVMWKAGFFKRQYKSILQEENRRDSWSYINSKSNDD
VLA-4 allo ag: enhancers of LDV-FITC binding to VLA-4 integrin, primary screen, Jurkat cells, flow cytometry | AID 528, 2006 | 24,000 tested, under 10 active | Integrin alpha-4 (Homo sapiens), P13612 | activation, % at 10 µM (by protocol);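 active = fluorescent ligand binding to cells raised by more than 40% of the manganese-induced maximum; inconclusive = compound's own fluorescence above 85% of the ligand control signal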;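 note: 0% = ligand binding without compound and 100% = manganese-stimulated maximal binding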
Proteasome disasm: inhibitors of ATP-driven 26S proteasome dissociation, primary screen, biochemical, bead-based flow cytometry, GFP-tagged proteasome. anti-FLAG beads, GFP-proteasome disassembly. inhibition of disassembly, % (test concentration not listed). actives 0.2% (n = 24,000). AID 751, 2007;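 active = inhibition of disassembly above about 33%, limit read from the data; inconclusive = likely self-fluorescent, control bead median signal at least 40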;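 note: plate controls were ATP control with full disassembly for no effect and ATP-gamma-S intact proteasomes for full effect; higher percent means more bead fluorescence retained so stronger block of disassembly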
* marks the source's active call; other numbers are inactive results; ? = inconclusive; . = no result given. Sampled rows, rich in hits. Any-hit rate of the full collection: about 0.94%.

SMILES	Autofluor Jurkat	VLA-4 antagonist	VLA-4 allo ag	Proteasome disasm
COc1ccc(CCNc2oc(COc3ccccc3F)nc2C#N)cc1	1.2	18	2	48*
COC(=O)NCCOC(=O)N(O)c1ccc(Br)cc1	1.1	?	?	-3
CCn1c(Cc2ccc(OC)cc2)nnc1SCC(=O)Nc1cccc(C(=O)OC)c1	1	-2	-2	0
CC(NC(=O)Cc1cccs1)C(c1cccs1)N1CCOCC1 (stereo not drawn)	1.1	14	-6	0
CCOc1ccc2nc(NC(=O)C3CCCN(S(=O)(=O)c4c(C)noc4C)C3)sc2c1 (stereo not drawn)	0.98	0	-1	1
COc1ccc(C2C(C(C)=O)=C(C)N=c3s/c(=C/c4ccc5c(c4)OCO5)c(=O)n32)cc1 (stereo not drawn)	1.4	-2	-4	-2
COc1ccc(-c2nnc(NC(=O)c3ccc(S(=O)(=O)N4COCC4(C)C)cc3)o2)cc1	6.3*	?	?	-2
COC(=O)C1=C(C)N=c2s/c(=C/c3cccs3)c(=O)n2C1c1cccs1 (stereo not drawn)	0.96	18	-6	110*
CC(C)Cn1c(=O)c(C2=NS(=O)(=O)c3ccccc3N2)c(O)c2ccccc21	0.98	59*	-53	-2
N#Cc1nc(COc2ccccc2F)oc1NCc1ccc(F)cc1	1.2	-29	2	1
O=C(CC1Oc2ccccc2NC1=O)NCCCN1CCN(C2CCCCC2)CC1 (stereo not drawn)	0.81	6	-4	-1
COc1ccc(CCNC(=O)C2CCN(Cc3nc(-c4ccc(Cl)cc4)oc3C)CC2)cc1OC	1.1	21	-19	3
COc1cccc2sc(Nc3nnc(-c4ccc(F)cc4)o3)nc12	1.1	90*	0	.
O=c1[nH]c2ccccc2n1CCCN1CCN(C(c2ccccc2)c2ccccc2)CC1	1.1	26	-20	0
O=C(NC1(C(F)(F)F)C(=O)Nc2c1c(=O)[nH]c(=O)n2Cc1ccco1)C1CC1 (stereo not drawn)	1.1	0	7	6
CCOc1ccccc1C1C(C#N)=C(N)Nc2onc(-c3ccccc3)c21 (stereo not drawn)	1.1	51*	-8	-1
CCC(C)C(NS(=O)(=O)c1ccc(C)cc1)C(=O)NCCN1CCOCC1 (stereo not drawn)	1	0	4	-2
CC(C)Cn1c(=O)c(C(=O)NCc2ccccn2)c(O)c2ccccc21	1.1	1	-9	-2
CCN1CCN(C(=O)C2CCN(Cc3nc(-c4cccc(Cl)c4)oc3C)CC2)CC1	1.3	?	?	9
Cc1cccn2c(=O)c3cc(C#N)c(=NC(=O)c4ccncc4)n(Cc4ccco4)c3nc12	4.1*	?	?	-1
CCc1nnc(NC(=O)c2ccc(S(=O)(=O)N(CCOC)CCOC)cc2)o1	3.6*	?	?	-2
CCCCN(CC)CCCNC(=O)c1cc2c(=O)n(C)c3ccccc3c2n1C	1	-3	2	-1
CCCS(=O)(=O)N1CCCC(C(=O)N2CCOCC2)C1 (stereo not drawn)	1	-6	-4	1
O=c1[nH]c2ccc(Br)cc2c(-c2ccccc2)c1N1CCOCC1	1.1	0	-5	2
c1ccc2c(c1)nc(NCC1CCCO1)c1nnnn12 (stereo not drawn)	5*	?	?	13
SMILES	Autofluor Jurkat	VLA-4 antagonist	VLA-4 allo ag	Proteasome disasm
O=c1ccc2cc3c([nH]c4ccc(Br)cc43)oc-2c1O	6.6*	?	?	-1
COC(=O)c1ccc2c(c1)N(Cc1nc(-c3cccc(Cl)c3)oc1C)C(=O)C1CCCN21 (stereo not drawn)	1.2	9	8	81*
COc1ccccc1-c1nnc(NC(=O)c2ccc(S(=O)(=O)N(C)C)cc2)o1	5.1*	?	?	0
COC(=O)c1ccc2c(c1)N(Cc1nc(-c3ccc(Cl)cc3)oc1C)C(=O)C1CCCN21 (stereo not drawn)	1.1	15	6	138*
CCN(Cc1ccccc1)S(=O)(=O)c1ccc(C(=O)Nc2nnc(-c3ccccc3OC)o2)cc1	1.4	?	?	-1
CC(=O)c1c(C)nc(-c2ccc(Cl)cc2)nc1N=CN(C)C	3.2*	?	?	2
